# ELG1 DNA repair = inhibitors of ELG1-dependent DNA repair in HEK293T cells | HEK293T ELG1-luciferase reporter, luminescence, 16 h; DNA damage induced by 5-fluorouridine | Potency, µM (highest dose often 46.1 µM), hits mostly inhibitors | hit rate 2.3% among 330,000; note: nearly all actives have a fitted effect of over 55% in size
#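 Overnight (16 hr) co-exposure of 2,000 cells/well to 5-fluorouridine and compound at 37 °C preceded detection. Luciferase was quantified via ONE-Glo luminescence; loss of signal denotes inhibition.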
# TDP1 cell CPT = DT40-hTDP1 cell growth loss with CPT; chicken DT40 Tdp1-/-;hTDP1 cells + 20 nM CPT, ATP luminescence, 48 h; Potency, µM (top dose mostly 46.2 µM), usual class: inhibitors; hit rate 12% among 420,000; AID 686979; note: nearly all actives have a fitted effect of over 55% in size
#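 Chicken DT40 Tdp1-/- cells complemented with human TDP1, 400 cells/well, exposed to compounds plus 20 nM camptothecin for at least 48 h at 37 C; viability read as ATP content by CellTiter-Glo luminescence.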
# TDP1 cell noCPT = qHTS for Inhibitors of human tyrosyl-DNA phosphodiesterase 1 (TDP1): qHTS in cells in absence of CPT; DT40 Tdp1-/- hTDP1 cells, no CPT, ATP luminescence, 48 h; Potency, µM (series often up to 46.2 µM), usual class: inhibitors; hit rate 15% among 420,000; AID 686978, 2013; note: nearly all actives have a fitted effect of over 55% in size
#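 Luminescent ATP content (CellTiter-Glo) served as the growth readout. Knockout chicken DT40 cells expressing human TDP1 were exposed to compounds without camptothecin for a minimum 48 hr at 37 °C.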
# 12-LOX inh = ALOX12 (human) lipoxygenase inhibition; P18054; purified 12hLO, xylenol orange hydroperoxide absorbance; Potency, µM (highest dose often 108 µM), usual class: inhibitors; hit rate 1.1% among 580,000; AID 1671190
#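 Purified human 12hLO (150 nM final) in 25 mM Hepes, 0.01% Triton X-100, pH 7.0 was preincubated 15 min at room temperature with compound. Then 40 uM arachidonic acid was added, 30 min. Hydroperoxide was read by Fe-XO absorbance ratio 573/405 nm.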
# Gal4-VP16 FLuc = inhibits Gal4-VP16 luciferase reporter, ROR gamma counter-screen. Drosophila S2 Gal4-VP16 UAS-luciferase, luminescence, 20 h. Potency, µM (highest dose often 53.6 µM), usual class: inhibitors. hit rate 3.5% among 310,000. AID 2546;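 note: Gal4-VP16 expression switched on by copper sulfate through the metallothionein promoter; nearly all actives have a fitted effect of over 50% in size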
# RORg inh = blocks mouse ROR gamma transcriptional activity. Potency, µM (series often up to 53.6 µM), most hits filed as inhibitors. Drosophila S2 Gal4-RORgamma UAS-luciferase reporter, 20 h. P51450. hit rate 5.4% among 310,000; note: nearly all actives have a fitted effect of over 60% in size
# Target sequence (P51450 whole entry, looked up, the tested form may be a part): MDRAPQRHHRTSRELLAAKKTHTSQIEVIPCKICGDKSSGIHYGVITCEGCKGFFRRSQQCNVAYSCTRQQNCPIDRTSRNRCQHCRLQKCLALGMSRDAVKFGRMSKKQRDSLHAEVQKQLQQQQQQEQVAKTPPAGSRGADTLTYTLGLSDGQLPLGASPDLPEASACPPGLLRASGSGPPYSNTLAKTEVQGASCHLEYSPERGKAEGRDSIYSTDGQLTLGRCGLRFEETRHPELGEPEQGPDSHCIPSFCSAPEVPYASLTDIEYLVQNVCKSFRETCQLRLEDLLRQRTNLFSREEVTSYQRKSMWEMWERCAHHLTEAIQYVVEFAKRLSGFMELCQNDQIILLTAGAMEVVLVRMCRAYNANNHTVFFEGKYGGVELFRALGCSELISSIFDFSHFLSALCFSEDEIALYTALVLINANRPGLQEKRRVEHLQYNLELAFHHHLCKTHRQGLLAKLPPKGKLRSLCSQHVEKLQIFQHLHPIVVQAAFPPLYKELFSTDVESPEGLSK
#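 Drosophila S2 cells stably expressing Gal4-DBD/mouse RORγ fusion under metallothionein promoter plus UAS-luciferase; compound 1 h, then 700 uM CuSO4 induction for 20 h at ambient temperature; inhibition read as reduced luminescence.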
# Hits are given with their value; n = inactive; u = inconclusive; x = not tested or not shown; [ ] = remark or other dose. Only some compounds are listed: those with a hit (about 15% of all), similar ones and a draw of the others. Calls come from the whole dose curve; as a rule, active = well fitted curve in the direction sought with a large enough effect; inconclusive = small, poorly fitted or top-dose-only effect, or another doubt; inactive = no such curve, though single readings can be large; an effect the other way counts as inactive or inconclusive.
SMILES,ELG1 DNA repair,TDP1 cell CPT,TDP1 cell noCPT,12-LOX inh,Gal4-VP16 FLuc,RORg inh
C(=C\c1c[nH]c2ccccc12)/c1ccnc2ccccc12,x,u,20µM,x,x,x
Cc1cccc(-c2noc(-c3ccc(N4CCN(C)CC4)c([N+](=O)[O-])c3)n2)c1,x,u,23.1µM,u,x,x
COc1cccc(/C=N/Nc2ccc(S(=O)(=O)O)cc2)c1O,u,n,n,n,n,n
CCc1ccc2oc(-c3ccc(NC(=O)CC(C)C)cc3)nc2c1,x,x,x,n,x,x
Cc1ccc(-c2cc(NC(=O)c3cccc(C)c3)on2)cc1,x,n,n,n,x,x
O=C(Nc1nc(C2CC2)cs1)C1CC(=O)N(Cc2ccccn2)C1 (stereo not drawn),x,x,x,n,x,x
Cc1cccc(C)c1-c1ccc(CN2C(CC(C)C)C(=O)N(Cc3cn(CC4CCCCC4)nn3)CCS2(=O)=O)cc1 (stereo not drawn),x,u,23.1µM,n,x,x
CCOC(=O)C1CCCN(S(=O)(=O)c2ccc3c(c2)oc(=O)n3C)C1 (stereo not drawn),x,n,u,n,x,x
CCn1nc(C)cc1C(=O)N1CCCC(C(=O)c2ccc(OC)cc2C)C1 (stereo not drawn),u,23.1µM,9.2µM,n,n,n
CCn1ncc(-c2cc(C(=O)O)c3ccccc3n2)c1C,x,x,x,n,x,x
COc1ccc(C(CC(=O)Nc2ccc(C)c(C)c2)N2Cc3ccccc3C2=O)cc1OC (stereo not drawn),x,15µM,21µM,n,x,x
Cc1ccc(N=Nc2c(C)[nH]n(-c3ccccc3)c2=O)c(C)c1,n,u,u,n,17.8µM,u
Cc1noc(C)c1COC(=O)CCc1nc2ccccc2s1,u,n,n,n,n,n
Cc1cccc(C)c1OCCNC(=O)c1n[nH]c(=O)c2ccccc12,x,x,x,n,x,x
O=C(c1cc(-c2ccccn2)nc2ccccc12)N1CCN(c2ncccn2)CC1,n,n,u,n,n,n
CCc1nc(Nc2ccccc2OC)c2oc3ccccc3c2n1,n,u,u,u,n,u
CCc1cccc(NC(=O)CN2C(=O)NC3(CCCCCCC3)C2=O)c1,n,10µM,15µM,n,n,u
Cc1nn(C)c(Cl)c1CN1CCOc2ccc(CN3CCC(Oc4cccnc4)CC3)cc2C1,x,10.3µM,8.2µM,n,x,x
Cc1ccc(N(Cc2cc3ccccc3[nH]c2=O)C(=O)c2cccs2)cc1C,23.1µM,u,18.4µM,n,n,u
Cc1ccc(S(=O)(=O)N2CCC(C(=O)N3CCN(Cc4ccccc4)CC3)CC2)cc1,n,20.6µM,u,u,n,n
CCOC(=O)C1=C(CSc2nc3ccccc3s2)NC(=O)NC1c1ccc(OC)cc1 (stereo not drawn),u,21µM,18µM,n,n,u
O=C(CSc1nnc2ccccn12)N1CCN(Cc2cccc(Cl)c2)CC1,x,x,x,n,x,x
COc1cc(C(=O)NC(=S)Nc2ccc3c(c2)C(=O)N(C)C3=O)cc(OC)c1OC,n,n,3.7µM,u,n,n
CCCc1nc(SC2CCCC2)c2c(=O)n(C)c(=O)n(C)c2n1,n,23.1µM,23.1µM,n,n,n
O=C(/C=C/c1cccnc1)c1ccc(NC(=O)c2cccc(Br)c2)cc1,u,7.1µM,3.2µM,n,n,n
SMILES,ELG1 DNA repair,TDP1 cell CPT,TDP1 cell noCPT,12-LOX inh,Gal4-VP16 FLuc,RORg inh
COc1ccc(-n2nc(C(=O)NCC(=O)Nc3cc(OC)c(OC)c(OC)c3)c3ccccc3c2=O)cc1Cl,u,u,1.6µM,n,n,u
ClC(=Nc1cccc2ccccc12)N(c1ccccc1)c1ccccc1,x,17.8µM,11.2µM,x,x,x
CCOc1ccccc1C(=O)N1CCN(c2cc(-c3ccc(Cl)cc3)[nH]n2)CC1,x,x,x,n,x,x
C/C(=N/NC(=O)c1ccc2c(c1)OCO2)c1ccc(NC(=O)C(F)(F)F)cc1,u,n,n,n,n,n
CCCCCC(=O)NC(=S)Nc1ccc2oc(=O)ccc2c1,n,n,n,n,u,11µM
O=C(CCc1nc2cccnc2n1Cc1ccccc1)NCCc1ccc(Cl)cc1,n,u,20.6µM,n,n,n
CC(C)(C)NC(=O)C(c1cc2ccccc2o1)n1c(=O)c(-c2ccccc2)nc2ccccc21 (stereo not drawn),x,u,u,n,x,x
O=C(Cc1cccc(Cl)c1)N1CCc2c(n(CCOc3ccccc3)n(-c3ccccc3)c2=O)C1,x,x,x,n,x,x
c1ccc(-c2csc3ncnc(NCc4ccccn4)c23)cc1,12µM,12µM,9.2µM,n,u,n
CC(NNC(=S)N1CCCCCC1)c1ccc2ccccc2n1 (stereo not drawn),x,0.0082µM,0.0082µM,u,x,x
COCCn1c(SCc2ccccc2C#N)nnc1-c1ccc(Cl)cc1,x,x,x,n,x,x
O=C(NCc1ccc2c(c1)OCO2)c1nc(-c2ccsc2)c2ccccn12,x,x,x,n,x,x
Cc1cccc2c1-c1sc(C(=O)NCc3ccccc3Cl)cc1CO2,x,16µM,26µM,n,x,x
CCc1ccccc1N1CC(c2nc3ccccc3n2CC(C)C)CC1=O (stereo not drawn),x,14.6µM,20.6µM,n,x,x
Cc1ccc(N=Nc2c(N)nn(-c3ccccc3)c2N)cc1,u,3.7µM,4.6µM,n,n,n
O=C(CN(Cc1ccccc1)C(=O)c1cccc([N+](=O)[O-])c1)Nc1c(Cl)cc(Cl)cc1Cl,n,8.2µM,12µM,n,n,u
Cc1ccc2nc(-c3ccc(C)c(NC(=O)c4ccc5c(c4)OCO5)c3)oc2c1,x,x,x,n,x,x
Cc1ccc(OCC(=O)N/N=C\c2ccc(C)o2)c([N+](=O)[O-])c1,n,u,u,n,n,n
CN(C(=O)c1cccc(NC(=O)Cc2cccc(NC(=O)C3CCCN(C(=O)CCc4ccccc4)C3)c2)c1)C1CCC1 (stereo not drawn),x,u,20.6µM,n,x,x
COc1cc(NC(=O)C2CCCN(S(=O)(=O)c3ccc4c(c3)CCCN4C(C)=O)C2)cc(OC)c1 (stereo not drawn),9.2µM,n,n,n,n,n
CC1(Cc2ccc3c(c2)OCO3)C(=O)Nc2ccc(-c3cccc(C(F)(F)F)c3)cc21 (stereo not drawn),x,23µM,21µM,n,x,x
COc1ccc(-c2c(-c3ccsc3)oc(=O)c3cc(OC)c(OC)cc23)cc1,u,u,u,n,x,x
CCc1ccc(C(N)=S)cc1,n,u,u,u,n,11.2µM
